Test results published in PubChem BioAssay AID652104 (National Center for Advancing Translational Sciences (NCATS), 2013).
Screen size: about 410,000 compounds; about 7,200 (1.8%) were called active. A call without a number means that no potency is given here. Roughly 7% stayed inconclusive and do not appear here. Calls follow the shape of the dose curve; as a rule, active = well fitted activation curve with a large enough effect; inconclusive = small, poorly fitted or top-dose-only effect, or another doubt; inactive = no such curve, though single readings can be large or run the other way. Only a selection was taken, and actives are over-represented in it overall.

test: qHTS of TDP-43 Inhibitors; conditions: TDP-43 expressing yeast growth rescue, BacTiter-Glo, 24 h; series mostly up to 46.1 µM; also: nearly all actives have a fitted effect of over 50% in size
Description: The goal of this project is to identify new chemical probes capable of reversing the toxicity associated with TDP-43 which is associated with frontotemporal lobar degeneration and amyotrophic lateral sclerosis. These compounds will provide a complementary approach to deciphering the tangled mechanisms of toxicity and protection that we have uncovered through genome-wide genetic screens and are beginning to uncover in a large-scale proteomics analysis with mass spectroscopy.
To this end, a miniaturized assay was developed to be screened against the Molecular Libraries Small Molecule Repository (MLSMR) to discover TDP-43 inhibitors. Please note that in the set-up this yeast-based assay compounds that inhibit as TDP-43, have a read-out as activators.
NIH Chemical Genomics Center [NCGC]
NIH Molecular Libraries Probe Centers Network [MLPCN]
Assay Submitter (PI): Susan Lindquist, Whitehead Institute/MIT
Dispense 2.5 microL yeast galactose medium per 1536-well plate, pin compound, dispense 2.5 microL TDP-43 expressing yeast in galactose medium at OD600=0.02 (pregrown in raffinose medium to mid-log phase) per well, incubate for 24 hr at 30 deg C, and cell growth will be measured using 5 microL of Bactiter/Glo reagent to entire plate and read using Luminescence Protocol in ViewLux.
Potency is read from the fitted curve at half-maximal effect.

Row | Structure (SMILES) | Potency | growth rescue (activation)
1 | COc1cc(C(c2c(NC(=O)c3ccco3)sc(C)c2C)N2CCOCC2)cc(OC)c1OC (stereo not given) | inactive | 
2 | O=C(CSc1nc2c(c(=O)[nH]1)CN(Cc1ccc3c(c1)OCO3)CC2)Nc1cc(F)ccc1F | inactive | 
3 | Cc1ccc(OCCSc2nc(-c3cccs3)nc3cc(=O)[nH]n23)cc1Cl | inactive | 
4 | COc1ccc(C2NC(=O)N(C)C3=C2C(=O)N(c2ccc(C(=O)O)cc2)C3)cc1 (stereo not given) | inactive | 
5 | Cc1ccc(N2CCN(c3ccc([N+](=O)[O-])cn3)CC2)c(C)c1 | inactive | 
6 | COc1ccccc1-c1cc2nc(NCc3cccc(Cl)c3)ccn2n1 | 17.8 µM (active) | 
7 | O=C(N/N=C/c1cccc(OCc2ccccc2)c1)c1ccc(Br)o1 | 11.2 µM (active) | 
8 | Cc1cc(NC(=O)c2cccc(Cl)c2)ccc1-c1cc2ccccc2oc1=O | inactive | 
9 | CCOC(=O)CN1C(C(=O)c2ccccc2)=C(OC(=O)C(C)(C)C)c2ccccc2S1(=O)=O | inactive | 
10 | Cc1nc(SCC(=O)Nc2ccc(C(=O)O)cc2)n[nH]1 | inactive | 
11 | CCOC(=O)c1ccc(NC(=O)c2c(NCc3cccc(OC)c3)sc3c2CCC3)cc1 | inactive | 
12 | Cc1cccc(C(=O)Nc2ccc(-c3nc4ncccc4o3)cc2C)c1 | inactive | 
13 | CC(Cc1cccs1)NC(=O)c1cccc(Cl)c1 (stereo not given) |  | -15.2% [at 0.397 µM] (inactive)
14 | COc1ccc(-c2ccc(C(=O)NC(C)C)c3occc23)c(C)c1 | 28.2 µM (active) | 
15 | CC(C)c1ccc(Nc2nnc(SCC(=O)c3nnc(-c4ccccc4)o3)s2)cc1 | 20 µM (active) | 
16 | CC(C)(C)OC(=O)N1CCN(C(=O)c2[nH]c(C(F)(F)F)nc2-c2ccccc2)CC1 | inactive | 
17 | Cc1cccc(N2CCN(C(=O)c3ccc(Nc4nc5ccccc5n5nnnc45)cc3)CC2)c1C | inactive | 
18 | CCCCC(=O)OC1=CN(Cc2ccccc2)S(=O)(=O)c2ccccc21 | inactive | 
19 | COc1ccccc1N1CCN(Cc2ccc(OC)c3ccccc23)CC1 | inactive | 
20 | COc1ccccc1C1C(C(=O)N2CCCCC2)=C(C)Nc2nc3ccccc3n21 (stereo not given) | inactive | 
21 | O=C(Nc1ccc(-c2nc3cc(NC(=O)c4ccccc4Cl)ccc3o2)cc1)c1ccccc1Cl | inactive | 
22 | COCOCCn1cc(CN2CCS(=O)(=O)N(Cc3ccc(-c4ccc(OC)cc4)cc3)C(CC(C)C)C2=O)nn1 (stereo not given) | inactive | 
23 | COc1ccc(N)c(C)c1 | inactive | 
24 | CCOC(=O)C1CCN(c2ncnc3c2c(-c2ccccc2)cn3-c2ccc(C)cc2)CC1 | inactive | 
25 | CC1CCN(c2nc3ccc(C(=O)N4CCN(c5ccccc5)CC4)cc3s2)CC1 | inactive | 

Row | Structure (SMILES) | Potency | growth rescue (activation)
26 | CCN(CC)S(=O)(=O)c1ccc2nc(CSc3nnnn3-c3ccc(O)cc3)[nH]c2c1 | inactive | 
27 | CN(C(=O)c1ccccc1)c1nccnc1C#N | inactive | 
28 | COC(=O)c1cnc(N2CCN(c3ccccc3OC)CC2)c2ccccc12 | inactive | 
29 | CC(=O)OCC1(O)CC23CCC4c5ccoc5CCC4(C)C2CCC1C3 (stereo not given) | 17.8 µM (active) | 
30 | OC(COCC1COc2ccccc2O1)CN1CCN(c2ccc(F)cc2)CC1 (stereo not given) | inactive | 
31 | Cc1nc2ccn(Cc3cccs3)c(=O)c2cc1C(=O)NCc1ccc(Cl)cc1 | inactive | 
32 | COc1cc(NC(=O)c2cc([N+](=O)[O-])ccc2Br)ccc1NC(=O)c1ccco1 | 10 µM (active) | 
33 | Cc1ccc(Cn2c(=O)n(-c3ccc(C)cc3)c(=O)c3c2c2cc(C)ccc2n3C)cc1 | inactive | 
34 | COC(=O)c1scc(-c2ccc(C)cc2)c1S(=O)(=O)Nc1cc(Cl)c(OC)cc1OC | inactive | 
35 | Cc1nc(NC(=O)C2CCCCC2)sc1C | 12.6 µM (active) | 
36 | COc1ccc2c(c1)CCc1c(C(=O)N3CCCC3)noc1-2 | inactive | 
37 | CCOC(=O)c1cc2c(=O)n3ccccc3nc2n(CC2CCCO2)c1=NC(=O)c1ccc(C(C)(C)C)cc1 (stereo not given) | inactive | 
38 | CC1CC(=S)Nc2ccccc2N1Cc1ccccc1 (stereo not given) | 14.1 µM (active) | 
39 | Cc1ccccc1-n1c(SCC(=O)Nc2cccc3ccccc23)nc(O)cc1=O | inactive | 
40 | COc1ccccc1CC(=O)Nc1ccc([N+](=O)[O-])cc1OC | 11.2 µM (active) | 
41 | Cc1n[nH]c(C)c1S(=O)(=O)N1CCCC(C(=O)NCC2COc3ccccc3O2)C1 (stereo not given) | inactive | 
42 | COc1ccc(-c2cn3c(n2)sc2cc(C(=O)Nc4ccccc4F)ccc23)cc1 | inactive | 
43 | Cc1c(NS(=O)(=O)c2ccc(Cl)cc2)c(=O)n(-c2ccccc2)n1C | inactive | 
44 | CC(=O)Nc1ccc(NC(=O)CSc2nnnn2-c2ccccc2F)cc1 | inactive | 
45 | CC(C)c1cccc(-c2csc(C(O)c3ccccc3)n2)c1 (stereo not given) | 17.8 µM (active) | 
46 | Fc1ccc(-c2nn(-c3ccccc3Cl)c3c2cnc2ccccc23)cc1 | inactive | 
47 | O=C(Cc1ccc([N+](=O)[O-])cc1)NCCS(=O)(=O)N1CCN(c2ccccc2)CC1 | inactive | 
48 | CSCc1cc(N2CCOCC2)nc(SCc2ccc(Cl)cc2Cl)n1 | 22.4 µM (active) | 
49 | Nc1ccc2c(c1)C(O)c1ccc(Cl)cc1-2 (stereo not given) | 20 µM (active) | 
50 | CCOc1cccc(CNC(=O)c2ccc(N3CCCC3)c(NC(=O)Nc3ccccc3CC)c2)c1 | inactive | 

Row | Structure (SMILES) | Potency | growth rescue (activation)
51 | Cc1cc(C)cc(NC(=O)CCCc2nc(-c3ccccc3Cl)no2)c1 | inactive | 
52 | COc1ccccc1N1CCN(c2ncnc3onc(-c4cccc(Cl)c4)c23)CC1 | inactive | 
53 | CCOC(=O)C1CCCN(C(=O)Cn2ncc3c(C)n(Cc4ccc(F)cc4)c(C)c3c2=O)C1 (stereo not given) | inactive | 
54 | COc1ccc(NC(=O)C(c2ccccc2)N2Cc3ccccc3C2=O)cc1 (stereo not given) |  | 0% [at 9.22 µM] (inactive)
55 | COc1cccc(C(O)c2ncc(-c3ccc4ccccc4c3)[nH]2)c1 (stereo not given) | inactive | 
56 | CC(Nc1ccc([N+](=O)[O-])cc1[N+](=O)[O-])c1ccccc1 (stereo not given) | 12.6 µM (active) | 
57 | Cc1cccc(C)c1NC(=O)C(Cl)C(=O)c1ccccc1 (stereo not given) | 3.98 µM (active) | 
58 | COc1ccc(-c2nc(CN3CCC(C(=O)NCCN(CC(C)C)CC(C)C)CC3)c(C)o2)cc1OC | inactive | 
59 | COc1ccc(C2=NN(C(C)=O)C(c3ccccc3)C2)cc1 (stereo not given) | 14.1 µM (active) | 
60 | CC(C)(CNC(=O)Cc1ccc(Cl)cc1Cl)N1CCOCC1 | inactive | 
61 | COc1ccccc1OCCC(=O)OCC(=O)NC(=O)NC(C)(C)C | inactive | 
62 | Cc1ccc(Cl)cc1NC(=O)CCC(=O)N1CC(C)Sc2ccccc21 (stereo not given) | 25.1 µM (active) | 
63 | COc1ccc(CNc2nc(-c3ccccc3)nn2C(=O)c2ccccc2OC)cc1 | inactive | 
64 | Cc1ccccc1-c1nc(SCC(=O)N(C)c2ccccc2)c2c(=O)n(C)c(=O)n(C)c2n1 |  | 0% [at 9.22 µM] (inactive)
65 | CCc1ccc2ncc3c(-c4ccc(C)cc4)nn(CC(=O)NCc4ccccc4)c3c2c1 | inactive | 
66 | Cc1ccc(OCC(=O)Nc2ccc(Cl)c(-c3nc4ccccc4[nH]3)c2)cc1C | 22.4 µM (active) | 
67 | NS(=O)(=O)c1ccc2nc(NC(=O)COc3ccccc3)sc2c1 |  | 24% [at 9.22 µM] (inactive)
68 | N#C/C(=C\c1cccc(F)c1)c1nc(-c2cc3c(ccc4ccccc43)oc2=O)cs1 | inactive | 
69 | COc1ccc(OC)c(C(=O)c2ccc(Cl)cc2)c1 | 12.6 µM (active) | 
70 | COc1ccc2c(c1)CCc1c(C(=O)Nc3cc(C)ccc3O)noc1-2 | inactive | 
71 | CN(C)CCCNC(=S)N1CCN(c2nc(-c3ccccc3)cs2)CC1 |  | -17.3% [at 1.82 µM] (inactive)
72 | CCCCNC(=O)c1ccc2c(c1)NC(=O)C(C(C)C)N2 (stereo not given) | inactive | 
73 | Cc1ccc(C)c(NC(=O)Cn2ccn(-c3ccc(F)cc3)c(=O)c2=O)c1 | inactive | 
74 | Cc1ccc(Cl)cc1N1CCN(C(=O)C2CCC(CNS(=O)(=O)c3cccs3)CC2)CC1 (stereo not given) | inactive | 
75 | O=C(CSc1nc(Nc2ccc(F)c(F)c2)c2ccccc2n1)c1ccc(Cl)cc1 | inactive | 

Row | Structure (SMILES) | Potency | growth rescue (activation)
76 | CCC(=O)Nc1ccc(C)cc1-c1nc2ccccc2n(Cc2ccccc2)c1=O | inactive | 
77 | Cc1ccc2c(=O)cc(C(=O)Nc3sc4c(c3C(=O)NCc3cccnc3)CCCC4)oc2c1 | inactive | 
78 | COc1ccc(C2Sc3ccccc3NC3=C2C(=O)c2ccccc23)c(OC)c1OC (stereo not given) | inactive | 
79 | Cc1oc2ccc(O)c(CN3CCC(C)CC3)c2c1C(=O)Nc1ccccc1 | inactive | 
80 | Cn1c(=O)c([N+](=O)[O-])c(Oc2ccccc2)c2ccccc21 | inactive | 
81 | COc1ccc(-c2cc(-c3ccc(F)cc3)nc3c2COc2ccccc2-3)cc1 | inactive | 
82 | COc1ccccc1NC(=O)c1oc2ccccc2c1NC(=O)C(C)C | inactive | 
83 | COc1cccc(C(=O)c2sc3nc(-c4ccccc4)cc(C(F)(F)F)c3c2N)c1 | inactive | 
84 | O=C(NC1CCCCC1)c1ccc(Cn2c(SCc3ccccc3)nc3cccnc32)cc1 | inactive | 
85 | CCCCOc1ccc(CN2C(=O)C(=O)c3cc(Br)cc(C)c32)cc1OC | inactive | 
86 | COc1ccc(CNC(=O)COCc2cc(-c3cccs3)on2)cc1OC | inactive | 
87 | CCC(=O)N1CCc2cc(CNS(=O)(=O)c3ccc(Br)s3)ccc21 | 11.2 µM (active) | 
88 | CSc1ccccc1NC(=O)CCS(=O)(=O)c1nc(-c2cccs2)cc(C(F)(F)F)n1 | inactive | 
89 | O=C(c1ccc(Cl)nc1)N1CCN(S(=O)(=O)c2ccc3c(c2)OCCO3)CC1 | inactive | 
90 | CCOC(=O)c1cnc(SCC(=O)Nc2cccc(OC)c2)nc1N | inactive | 
91 | O=C(COc1ccccc1F)NNC(=O)c1cc(Br)ccc1Cl | inactive | 
92 | CCOc1cc(/C=N/O)cc(Br)c1OC | 11.2 µM (active) | 
93 | Cc1cccc(CNC(=O)c2sc(=O)n(Cc3ccccc3C)c2C)c1 | inactive | 
94 | CC(NC(=O)c1cc(Sc2ccc(F)cc2F)nc2ccccc12)c1ccccc1 (stereo not given) | inactive | 
95 | O=C(Cn1c(=O)n(-c2ccc(F)cc2)c(=O)c2sccc21)Nc1cccc(C(F)(F)F)c1 | inactive | 
96 | COc1cc(OC)c(NC(=O)N2CC3CCCN3c3ccccc32)cc1Cl (stereo not given) | inactive | 
97 | CCOC(=O)Cc1csc(SCC(=O)Nc2ccc(C)cc2F)n1 | inactive | 
98 | O=C(NCC(c1ccco1)S(=O)(=O)c1cccs1)c1ccc(F)cc1 (stereo not given) | inactive | 
99 | COc1c(Cl)cc(Cl)cc1C(=O)Nc1cccc2cccnc12 | inactive | 
100 | CC(C)Oc1c(Br)cc(Br)cc1/C=N/NC(N)=S | inactive | 
